An excerpt weighted towards active compounds, which were near 2% of everything screened.
CHO-K1 Ca ag: nonselective activator or artifact in parental CHO-K1 cells. Fluo-8 calcium fluorescence; scaled to maximal ATP response, vehicle zero. AID 602248. activation, % at 3 µM. 360,000 tested, 0.48% active; in the data active = activation above about 15%;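 note: untransfected CHO-K1 host cells lacking M1 receptor as counterscreen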
M4 PAM: potentiates acetylcholine response at human M4 receptor; activation, % at 3 µM; AID 624126; 360,000 tested, 0.4% active; CHO-K1 hM4/Gqi5, Fluo-8 calcium fluorescence, ACh EC20; 0% = ACh EC20, 100% = maximal ACh;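 active = activation above its plate's cutoff, the mean activation of sample wells plus 3 SD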
Target sequence (P08173 whole entry, looked up): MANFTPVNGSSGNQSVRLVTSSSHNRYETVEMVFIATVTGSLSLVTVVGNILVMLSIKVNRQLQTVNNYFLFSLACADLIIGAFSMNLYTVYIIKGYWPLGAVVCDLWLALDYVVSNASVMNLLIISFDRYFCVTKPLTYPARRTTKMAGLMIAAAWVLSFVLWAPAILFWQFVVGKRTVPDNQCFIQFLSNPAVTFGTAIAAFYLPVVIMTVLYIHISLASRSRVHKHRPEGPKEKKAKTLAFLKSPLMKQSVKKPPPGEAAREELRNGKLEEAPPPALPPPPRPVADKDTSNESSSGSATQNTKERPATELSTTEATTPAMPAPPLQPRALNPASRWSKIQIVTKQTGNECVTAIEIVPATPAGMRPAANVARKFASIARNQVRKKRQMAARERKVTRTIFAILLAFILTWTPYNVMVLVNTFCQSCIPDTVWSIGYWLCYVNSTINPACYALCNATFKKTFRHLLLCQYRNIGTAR
CHO-K1 Ca antag: M1 antagonist counterscreen hit in parental CHO-K1 cells; ATP-induced calcium, Fluo-8 fluorescence; inhibition, % at 3 µM; 360,000 tested, 0.6% active; AID 602250;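 active = inhibition above a per-plate cutoff, the plate's mean sample inhibition plus 3 SD, cut at about 24% in these data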;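 note: 0% = DMSO plus EC80 ATP and 100% = DMSO alone without ATP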
M4 ag: CHRM4 agonism in calcium assay. 360,000 tested, 0.14% active. CHO-K1 hM4/Gqi5, Fluo-8 calcium fluorescence; vehicle 0%, full acetylcholine response 100%. activation, % at 3 µM. P08173;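 active = activation above the run mean over all test wells plus 3 SD, cut at about 32% in these data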;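 note: peak over basal fluorescence ratio per well then scaled between controls; 0% = DMSO wells and 100% = acetylcholine at EC100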
M4 antag: CHRM4 antagonism in calcium assay. CHO-hM4 cells, ACh EC80, Fluo-8 calcium fluorescence. AID 624125. P08173. inhibition, % at 3 µM. 360,000 tested, 0.73% active;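 active = inhibition above its plate's cutoff, the mean inhibition of sample wells plus 3 SD, cut at about 27% in these data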;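 note: 0% = acetylcholine EC80 with DMSO and 100% = DMSO without agonist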
M1 PAM parental: M1 PAM counterscreen hit in parental CHO-K1 cells. AID 602247. 360,000 tested, 0.02% active. ATP EC20, Fluo-8 calcium fluorescence; 0% at ATP EC20, 100% at ATP max. activation, % at 3 µM;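 active = activation above the run cutoff, the mean activation of all test compounds plus 3 SD, cut at about 40% in these data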;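 note: peak over basal fluorescence ratio in a 140 s read after ATP addition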
* marks the source's active call; other numbers are inactive results; x = no result given; ! = not active in a repeat.

SMILES	CHO-K1 Ca ag	M4 PAM	CHO-K1 Ca antag	M4 ag	M4 antag	M1 PAM parental
CCCCCCC(=O)NNC(=O)c1c(O)c2ccccc2n(CC)c1=O	0	0	22	1	-5	-17
Cc1nc2ccc(NS(=O)(=O)c3ccc4c(c3)OCCO4)cc2s1	7	2	23	11	27*	-1
Cn1ccnc1SCC(=O)NC1CC1	1	49*	-1	5	3	3
CN(C)c1ccc(/C=C/c2nc3ccccc3c(=O)n2CCO)cc1	14	-20	4	42*	9	-23
COC(=O)CS(=O)(=O)c1nnc([C@H](Cc2ccccc2)NC(=O)OC(C)(C)C)o1	2	-7	9	4	77*	12
Brc1ccc(CN2CCN(c3ccccn3)CC2)s1	0	29*	-1	-2	-8	18
S=C(NCCc1ccccc1)Nc1cccc2cnccc12	12	-12	32*	16	8	-23
CC(C)Cn1c(N)c(C(=O)COC(=O)CC23CC4CC(CC(C4)C2)C3)c(=O)n(C)c1=O	0	-7	16	2	37*	-3
CCOC(=O)c1nnn(-c2nc(N3CCCC3)nc(N3CCCC3)n2)c1-c1ccccc1	0	-1	-7	1	3	1
CCc1ccc(OCC(=O)NNC(=O)Cc2ccc(S(=O)(=O)N3CCOCC3)s2)cc1	1	0	-10	0	-4	11
CCOC(=O)c1ccc(N2CCN(c3ccccc3F)CC2)c(NC(=O)Nc2cccc(OC)c2)c1	6	4	41*	3	3	-5
COc1cccc(CNCCc2c[nH]c3ccccc23)c1OCc1ccc(F)cc1	2	0	8	24	17	12
CCOc1ccc(C(C)NC(=S)NCc2ccc(F)cc2)cc1 (stereo not drawn)	23*	-11	1	11	-4	-5
O=C(OCc1ccccc1)N(CCCCN(CCCNCc1ccccc1)C(=O)OCc1ccccc1)CCCNCc1ccccc1	3	-11	9	26	65*	7
c1ccc2c(c1)OC(CCCN1CCCCC1)c1ccccc1S2 (stereo not drawn)	2	-17	12	12	19	9
Cc1ccc(S(=O)(=O)N(C)CC(=O)Nc2nc3ccccc3s2)cc1	2	-9	24*	10	1	-11
NC(=O)c1ccc(N2CCN(c3ccccc3O)CC2)c([N+](=O)[O-])c1	11	6	-8	13	-8	9
CCn1c(-c2ccc(C)cc2)nn(CC(=O)NCCc2ccccc2)c1=S	1	-3	-12	-1	-1	22
CCC(C)Sc1cc(-c2nc3ccccn3c2NC2CCCCC2)ccc1OC (stereo not drawn)	0	-9	-14	5	55*!	9
CC(CNC(=O)c1ccc(NC2=NC3CS(=O)(=O)CC3S2)cc1)c1ccccc1 (stereo not drawn)	1	1	-7	0	-10	18
Cc1cc(C(=O)NC2CCCCCC2)c2ccccc2n1	0	9	9	2	-3	-16
COc1ccccc1CNC(=O)C[C@@H]1CC[C@H]2[C@@H](COC[C@H](O)CN2Cc2ccccc2)O1	x	4	x	5	-3	x
CC(=O)CC(=O)Nc1ccn(-c2ccccc2)n1	0	0	27*	1	-1	-9
NC(=O)C1CCN(C(=S)c2ccc(-c3ccc(Br)cc3)o2)CC1	2	-15	-1	9	6	3
CC1CCN(CC(O)CN2c3ccccc3Sc3ccccc32)CC1 (stereo not drawn)	25*	-13	2	12	-6	2
SMILES	CHO-K1 Ca ag	M4 PAM	CHO-K1 Ca antag	M4 ag	M4 antag	M1 PAM parental
COc1ccc(CN2CCn3ncc(C(=O)Nc4ccccc4)c3C2=O)cc1	2	8	-16	6	-16	17
CCc1ccc(C(C)NC(=S)NCc2ccc(F)cc2)cc1 (stereo not drawn)	11	-16	-4	21	13	-15
COc1ccc(Cc2c(C(C)(C)C)nc3c(C)cc(Br)cn23)c(C)c1	0	-8	25*	2	4	10
O=C(CC1NCCc2ccccc21)Nc1ccc(Oc2ccccc2)cc1 (stereo not drawn)	20*	-11	-4	8	2	25
COc1cccc(-c2ccc(NC(=O)C3CCCN(Cc4cnc(C)n4C)C3)cc2)c1 (stereo not drawn)	6	-14	-6	7	22	16
CCc1cccc(OCC(=O)Nc2ccc(C)c(S(=O)(=O)N3CCCCCC3)c2)c1	2	-6	9	7	15	-12
Cc1oc(-c2ccccc2)cc1C(=O)Nc1cccc(C(=O)O)c1	0	43*	-9	1	-5	20
O=S(=O)(NCCN1CCN(S(=O)(=O)c2ccccc2F)CC1)c1ccccc1F	2	3	-15	4	-11	10
CCN(CC)CCn1c(NCc2cc(OC)ccc2OC)nc2ccccc21	1	1	-5	1	-7	15
O=C(C[n+]1cc(-c2ccc(Cl)cc2)n2c1CCC2)N1c2ccccc2Sc2ccccc21	0	-19	4	9	97*	-3
Cc1ccc(S(=O)(=O)N2CCC(C)CC2)cc1[N+](=O)[O-]	0	10	-11	1	-8	16
CCN(CC)CCCNC(=O)CCc1c(C)n(CC)c2cc(-c3ccccc3OC)nn2c1=O	4	-8	-1	16	3	-9
Cc1cc(NC(=O)COC(=O)c2n[nH]c3ccccc23)no1	0	-3	29*	1	1	-8
O=C(COC(=O)CSc1ccc(Cl)cc1)NCCc1ccccc1	0	24*	3	3	-14	-19
COc1cc(/C=C(\C#N)c2nc3ccccc3o2)ccc1O	45*	-23	30*	30	20	-21
COC(=O)c1ccc(CO/N=C/c2ccccc2OC)cc1	-1	-8	-3	1	-6	-9
CC(C)(C#CCN1CCCCC1)OCCOC(c1ccccc1)c1ccccc1	0	-42	-10	-4	97*	8
C[C@@H]1CN([C@H](C)CO)C(=O)CCCn2cc(nn2)CO[C@H]1CN(C)S(=O)(=O)c1ccc(F)cc1	0	-2	26*	0	-19	7
Cc1cccc(C)c1Nc1nc2ccccc2o1	0	-1	25*	0	-5	-6
COCCCNC(=S)N1CCN(C(c2ccccc2)c2ccccc2)CC1	-1	-11	-9	2	3	-11
CCCS(=O)(=O)c1nc(S(=O)(=O)c2ccc(C)cc2)c(N2CCCCC2)s1	2	-4	-13	5	-12	14
Cc1ccc(NC(=O)C2CCN(S(=O)(=O)c3cccc4nonc34)CC2)cc1	8	-10	-12	13	-7	-1
O=S(=O)(Nc1cccnc1)c1ccc(Cl)cc1	1	20*	-10	2	-3	13
